# An excerpt weighted towards active compounds, which were near 7.5% of everything screened.
# Rab9 prom act: qHTS Assay for Rab9 Promoter Activators | Huh7 Rab9 promoter-luciferase reporter, luminescence, 24 h | Potency, µM (series often up to 9.22 µM), inactives show at the top dose activation, negative = inhibition, actives largely listed as activators | 320,000 tested, 2.8% active; also: % of control where 0% means no effect; nearly all actives have a fitted effect of over 60% in size
#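 Huh7 reporter line, Rab9 promoter upstream of luciferase. Compound exposure 24 h at 37 °C in reduced-serum medium with 10% FBS. Read-out: luminescence.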
# NPC1 promoter act: qHTS Assay for NPC1 Promoter Activators; 320,000 tested, 2.4% active; Huh7 NPC1 promoter luciferase reporter, 24 h; AID 485313, 2010; Potency, µM (titrated, usually from 9.22 µM), for inactives: at the highest dose activation, usual class: activators; also: % of control where 0% means no effect; nearly all actives have a fitted effect of over 60% in size
#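 Compounds in DMSO were transferred onto Huh7 NPC1-luciferase reporter cells pre-incubated 2 h; after 24 h at 37 °C, Amplite reagent was dispensed and luminescence recorded 10 min later.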
# FLuc modulator: qHTS profiling assay for firefly luciferase inhibitor/activator using purifed enzyme and Km concentrations of substrates (counterscreen for miR-21 project); Luciferin 4-monooxygenase (Photinus pyralis), P08659; purified FLuc, Km substrates, luminescence inhibition; AID 588342, 2011; Potency, µM (highest dose often 57.5 µM), inactives show at the top dose activity change, negative = inhibition, usual class: inhibitors; 360,000 tested, 6.9% active;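 also: plate controls were vehicle for no effect and reference inhibitor for full effect; nearly all actives have a fitted effect of over 55% in size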
# Target sequence (P08659 whole entry, looked up): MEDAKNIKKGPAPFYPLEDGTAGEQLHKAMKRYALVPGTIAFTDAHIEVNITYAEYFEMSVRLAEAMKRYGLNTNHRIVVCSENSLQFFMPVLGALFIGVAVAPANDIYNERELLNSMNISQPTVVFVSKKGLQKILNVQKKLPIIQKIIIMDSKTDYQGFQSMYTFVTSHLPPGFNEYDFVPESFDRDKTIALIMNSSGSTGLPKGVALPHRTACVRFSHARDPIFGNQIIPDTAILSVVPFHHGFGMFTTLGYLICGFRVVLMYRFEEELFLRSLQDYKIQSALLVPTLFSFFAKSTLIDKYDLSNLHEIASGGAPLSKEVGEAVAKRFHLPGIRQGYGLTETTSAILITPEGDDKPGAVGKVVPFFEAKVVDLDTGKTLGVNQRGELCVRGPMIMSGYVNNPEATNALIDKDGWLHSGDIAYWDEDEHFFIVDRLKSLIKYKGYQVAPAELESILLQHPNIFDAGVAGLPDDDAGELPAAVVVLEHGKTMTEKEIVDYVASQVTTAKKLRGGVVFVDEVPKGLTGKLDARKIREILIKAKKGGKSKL
#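 Purified P. pyralis luciferase (10nM final) with 10uM D-luciferin and 10uM ATP (Km levels) in 50mM Tris acetate pH 7.5, 10mM Mg acetate, 0.01% Tween-20, 0.05% BSA; qHTS 6-point titration, ~60 µM downward; luminescence read.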
# SMN2 splice up: qHTS Assay for Enhancers of SMN2 Splice Variant Expression. 210,000 tested, 2.8% active. AID 1458, 2008. HEK293 SMN2-luciferase splicing reporter, luminescence, 30-36 h. Potency, µM (doses to about 46.1 µM), for inactives: at the highest dose activity change, positive = activation, most hits filed as activators; also: % of control where 0% means no effect; nearly all actives have a fitted effect of over 55% in size
#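 HEK293 cells carry an SMN2 […]–luciferase reporter in which exon 7 inclusion puts luciferase in frame. Cells were plated 10-12 h before compound addition, then incubated 30-36 h at 37C. ONE-Glo luminescence was read; sodium butyrate at 4.5 mM final served as control.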
# ELG1 genotox: qHTS screen for small molecules that induce genotoxicity in human embryonic kidney (HEK293T) cells expressing luciferase-tagged ELG1 | HEK293T ELG1-luciferase reporter, luminescence, 16 h | Potency, µM (top dose mostly 46 µM), without a hit: at the highest dose activity change, positive = activation, actives largely listed as activators | 330,000 tested, 1.3% active | AID 504466, 2011; also: % of control where 0% means no effect; nearly all actives have a fitted effect of over 60% in size
#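 16 hr compound incubation (37 °C, 5% CO2) of HEK293T cells carrying luciferase-tagged ELG1; luciferase then measured by ONE-Glo luminescence after 30 min at RT.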
# Starred values were filed as active, the others as inactive; u = inconclusive; x = no result given; [ ] = dose if it differs, or a comment. Calls follow the shape of the dose curve; as a rule, active = well fitted curve in the direction sought with a large enough effect; inconclusive = small, poorly fitted or top-dose-only effect, or another doubt; inactive = no such curve, though single readings can be large; an effect the other way counts as inactive or inconclusive. Potency is read from the fitted curve at half-maximal effect.
SMILES,Rab9 prom act,NPC1 promoter act,FLuc modulator,SMN2 splice up,ELG1 genotox
CCn1cnc2cc(NCc3ccc(C)cc3)ccc21,3.98µM*,2.82µM*,15.1µM*,12.6µM*,8.2µM*
CCCCN(CCCC)C(=S)N/N=C/c1c(C)[nH]n(-c2ccccc2)c1=O,-9.2%,-8.0%,-3.4%,-75.2%,-6.7%
CCCc1cc(-c2ccc3c(c2)COc2c4ccccc4nn2-3)on1,2.82µM*,2.82µM*,1.07µM*,x,u
COc1ccc(-c2nc(C)ncc2N=Nc2ccccc2)cc1,-0.5%,-0.3%,u,-41.6%,3.7%
COc1ccc(OC)c2[nH]c(C(=O)N/N=C/c3ccccc3O)cc12,-35.9%,-41.8%,u,x,u
C[C@@H]1CCCN(CP(=O)(c2ccccc2)c2ccccc2)C1,x,x,x,-13.8%[9.22 µM],x
CCOc1ccc(NC(=O)CN(C)CC(=O)NC2CCCc3ccccc32)cc1OCC (centres undefined),-2.8%,-0.4%,-5.1%,-14.4%,14.0%
COc1ccc2nc(C)cc(C(=O)O)c2c1,-6.4%,2.6%,-2.5%,-6.3%,2.0%
CN(C)C(=O)c1nc2ccccc2s1,1.4%,10.0%,u,18.1%,14.6%
Nc1nnc(SCC(=O)Nc2ccc3c(c2)OCCO3)s1,3.0%,18.6%,19µM*,-52.1%,u
O=C(Nc1ccc2[nH]ccc2c1)c1cccs1,2µM*,1.58µM*,9.53µM*,x,u
Brc1ccc(-c2cn3c(n2)SCC3)cc1,0.708µM*,1.12µM*,5.36µM*,10µM*,10.3µM*
CCc1ccc(OCC(=O)NC(=S)Nc2ccc(F)cc2)c(Br)c1,-2.3%,0.1%,u,-16.3%,12.4%
Cc1nc2nc(-c3cccnc3)[nH]n2c(=O)c1C,-2.4%,2.0%,u,-12.5%,14.2%
COc1ccc(Nc2oc(/C=C/c3ccc(OC)c(OC)c3)nc2C#N)cc1,x,x,-6.9%,8.4%,x
CCOC(=O)c1ccc(S(=O)(=O)N2CCC(C(=O)NCC3CCCCC3)CC2)cc1,1.5%,-0.8%,1.1%,x,2.5%
CCn1c(SC)nnc1-c1c[nH]c2ccccc12,0.2%,12.1%,u,-43.1%,25.7%
CCc1ccc(C(=O)COC(=O)CNC(=O)Cc2ccccc2)cc1,0.9%,2.5%,16.9µM*,x,2.9%
CCC1CCCCN1C(=S)NC1CCCCC1 (centres undefined),-3.8%,-0.4%,9.9%,-19.7%,-0.9%
O=c1c2cccc(Cl)c2nc2n1Cc1ccccc1-2,2.82µM*,u,12µM*,x,u
CCSc1ccc(-c2ccc(C)cc2)nn1,0.708µM*,1µM*,2.39µM*,10µM*,u
C[C@H](Br)C(=O)c1ccc2cc(Br)c3ccccc3c2c1,x,x,x,-15.7%[9.22 µM],x
COc1ccccc1NC(=O)C1CCCN(c2ncnc3onc(-c4ccc(F)cc4)c23)C1 (centres undefined),x,x,0.0%,x,x
O=C(COc1ccccc1)Nc1ccc(OCc2cc(=O)n3ccsc3n2)cc1,x,x,-0.5%,6.5%,x
CC(C)(C)c1ccc(Oc2coc3cc(OCC(=O)O)ccc3c2=O)cc1,-11.5%,0.6%,2.13µM*,x,1.5%
SMILES,Rab9 prom act,NPC1 promoter act,FLuc modulator,SMN2 splice up,ELG1 genotox
Cn1cc(C(=O)N/N=C/c2ccc3c(c2)OCO3)c2ccccc21,u,u,8.49µM*,x,10.2%
Cc1ccccc1-c1nnc(SCC(=O)N2CCCc3ccccc32)o1,x,x,u,-11.3%,x
CCN(CC)S(=O)(=O)c1cc(C(=O)Nc2ccccc2[N+](=O)[O-])ccc1Cl,u,u,9.53µM*,-8.1%[1.84 µM],u
Cc1ccccc1N=Cc1cccc(O)c1O,-4.4%,-8.2%,u,29.5%,0.0%
O=C(O)c1ccccc1NC(=O)C1CCCO1 (centres undefined),x,x,-2.0%,-0.7%,x
CC(=O)N1N=C(c2cccc(Cl)c2)OC1c1ccc(C(C)C)cc1 (centres undefined),23.1%,16.5%,23.9µM*,4.2%,18.4µM*
CCOC(=O)c1sc(NC(=O)c2ccccc2OC)nc1C,27.7%,0.8%,0.426µM*,2.51µM*,1.84µM*
COc1ccc(OC)c2sc(N3CCc4ccccc4C3)nc12,23.7%,-1.4%,12µM*,2.6%,7.0%
O=C(NNC(=O)c1ccccc1C(=O)O)c1ccc(-c2ccccc2)cc1,0.5%,-3.9%,16.9µM*,2.8%,1.7%
COc1ccccc1CN1CC[C@@]2(CCCN(S(=O)(=O)c3ccccc3)C2)C1,x,x,x,-5.9%,x
O=C(N/N=C/c1ccccn1)c1cc([N+](=O)[O-])cc([N+](=O)[O-])c1,-1.7%,-2.6%,-7.8%,-3.7%,6.3%
COc1cccc2sc3ccc(C#Cc4ccc(N)cc4)cc3c(=O)c12,2.51µM*,3.55µM*,4.78µM*,x,u
O=C(N/N=C/c1ccccc1C(=O)O)c1cc(-c2ccc3c4c(cccc24)CC3)n[nH]1,-7.6%,-6.1%,15.1µM*,4.6%,-0.9%
CC1CCC(=C(C#N)C(=O)Nc2cccc(Cl)c2)CC1 (centres undefined),-6.3%,-1.1%,23.9µM*,-11.2%,-0.9%
COc1cc2c(cc1OC)C(c1ccc(-c3cc(Cl)ccc3Cl)o1)=NCC2,-24.0%,-1.9%,1.0%,-14.5%,-25.9%
CC(CCc1ccccc1)NC(=O)CC(C)c1ccccc1 (centres undefined),3.4%,-5.4%,-0.8%,x,0.2%
Cc1cc(/C=N/NC(=O)c2cccs2)c(C)n1-c1cnccn1,3.55µM*,2µM*,4.78µM*,x,7.3µM*
C[C@H]1CCC(=O)N(CCSc2ccc(Br)cc2)CC1,u,10.4%,u,x,10.1%
COc1ccc(C2CC(C)(c3ccc(OC)cc3OC)Nc3ccccc3N2)c(OC)c1 (centres undefined),1.12µM*,2.82µM*,7.57µM*,x,8.2µM*
CCCCOc1ccc(C(=O)NCCc2cccs2)cc1,1.78µM*,3.98µM*,7.57µM*,12.6µM*,u
COc1cccc(C(=O)N/N=C(\C)CC(=O)Nc2ccc(N(C)C)cc2)c1,-2.0%,0.1%,u,x,0.5%
C/C(=N/OC(=O)c1c(-c2c(Cl)cccc2Cl)noc1C)c1cnccn1,2.2%,-3.3%,-1.6%,x,-3.0%
Clc1ccc(C2=Nc3cc(Cl)ccc3OC2)cc1,u,u,7.57µM*,u,u
COc1ccccc1NC(=O)COC(=O)C12CC3CC(CC(Cl)(C3)C1)C2,0.2%,-0.7%,15.1µM*,-0.4%,1.2%
O=C(N/N=C/c1c[nH]c2ccccc12)c1cccc(O)c1,-4.4%,-0.3%,10.7µM*,x,17.3%
COc1ccc(-n2nc(C(=O)NCC(=O)N3CCCCC3)c3ccccc3c2=O)c(OC)c1,u,23.0%,3.79µM*,x,u
CCOC(=O)N1CCN(S(=O)(=O)N2CCCC(C(=O)NCCCN3CC(C)CC(C)C3)C2)CC1 (centres undefined),-2.3%,-6.6%,0.0%,x,-0.5%
Cc1ccc(-n2c(C)cc(/C=C3/SC(=O)N(CC(=O)N4CCOCC4)C3=O)c2C)nc1,u,u,1.51µM*,x,u

# Compound activity: PubChem, National Center for Advancing Translational Sciences (NCATS)
